# Results: PubChem BioAssay
# For some assays here: Results with a measured potency or affinity are listed apart. Active and inactive are the calls of the source.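 How the source made its calls, unless noted: active means primary screen inhibitor hit that blocks the TRPC4 channel at some tested dose, yielding a dose curve; inactive means the rest.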
# How the values were obtained:
# [1] = system: TRPC4 beta (transient receptor potential cation channel C4), mouse; test: TRPC4 cation channel opening, retest – cell-based, Fluo4 calcium, HEK293 TRPC4beta/mu-opioid, duplicates, 10 µM, confirmation (AID 2426;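 active means fluorescence ratio normalized to control raised more than 50% in primary screen plus both repeat runs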); conditions: Fluo4 calcium fluorescence, at 10 µM; active compounds read high
# [2] = system: transient receptor potential cation channel C4 beta (TRPC4), mouse; test: TRPC4 cation channel opening, second retest – cell-based, second round, Fluo4, HEK293 TRPC4beta/mu-opioid, 1 µM, confirmation (AID 2461;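 active means primary screen active and over 50% activation in each of two duplicate runs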); conditions: Fluo4 calcium fluorescence, at 1 µM; active compounds read high
# [3] = system: TRPC4 (transient receptor potential cation channel C4 beta), mouse; test: potentiation of DAMGO EC20 TRPC4 response – cell-based, second round, Fluo-4, HEK293 TRPC4beta/mu-opioid, 1 µM, confirmation (AID 2554;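 active means primary screen hit whose fluorescence ratio, in both repeats, exceeds the weak agonist control mean by 3 SD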); conditions: DAMGO EC20, Fluo-4 calcium flux, at 1 µM; active compounds read high
# [4] = system: TRPC4 beta (transient receptor potential cation channel C4), mouse; test: potentiation of DAMGO EC20 TRPC4 response – cell-based, Fluo-4, HEK293 TRPC4beta/mu-opioid, confirmation (AID 2555;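 active means primary screen hit whose calcium fluorescence ratio, in both repeats, exceeds the weak agonist control mean by 3 SD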); conditions: DAMGO EC20, Fluo-4 calcium flux, at 10 µM; active compounds read high
# [5] = molecular target: Short transient receptor potential channel 4 (Mus musculus) (UniProt Q9QUQ5); test: blockers of DAMGO-evoked TRPC4 calcium flux – cell-based, Fluo4, HEK293 TRPC4beta/mu-opioid, confirmation (AID 2636;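 active means calcium signal cut by more than 3 SD below the full-agonist control yet still positive, in both repeats and the earlier primary screen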); conditions: at 10 µM; active compounds read high
# Short transient receptor potential channel 4 (Mus musculus), sequence (Q9QUQ5 whole entry, looked up): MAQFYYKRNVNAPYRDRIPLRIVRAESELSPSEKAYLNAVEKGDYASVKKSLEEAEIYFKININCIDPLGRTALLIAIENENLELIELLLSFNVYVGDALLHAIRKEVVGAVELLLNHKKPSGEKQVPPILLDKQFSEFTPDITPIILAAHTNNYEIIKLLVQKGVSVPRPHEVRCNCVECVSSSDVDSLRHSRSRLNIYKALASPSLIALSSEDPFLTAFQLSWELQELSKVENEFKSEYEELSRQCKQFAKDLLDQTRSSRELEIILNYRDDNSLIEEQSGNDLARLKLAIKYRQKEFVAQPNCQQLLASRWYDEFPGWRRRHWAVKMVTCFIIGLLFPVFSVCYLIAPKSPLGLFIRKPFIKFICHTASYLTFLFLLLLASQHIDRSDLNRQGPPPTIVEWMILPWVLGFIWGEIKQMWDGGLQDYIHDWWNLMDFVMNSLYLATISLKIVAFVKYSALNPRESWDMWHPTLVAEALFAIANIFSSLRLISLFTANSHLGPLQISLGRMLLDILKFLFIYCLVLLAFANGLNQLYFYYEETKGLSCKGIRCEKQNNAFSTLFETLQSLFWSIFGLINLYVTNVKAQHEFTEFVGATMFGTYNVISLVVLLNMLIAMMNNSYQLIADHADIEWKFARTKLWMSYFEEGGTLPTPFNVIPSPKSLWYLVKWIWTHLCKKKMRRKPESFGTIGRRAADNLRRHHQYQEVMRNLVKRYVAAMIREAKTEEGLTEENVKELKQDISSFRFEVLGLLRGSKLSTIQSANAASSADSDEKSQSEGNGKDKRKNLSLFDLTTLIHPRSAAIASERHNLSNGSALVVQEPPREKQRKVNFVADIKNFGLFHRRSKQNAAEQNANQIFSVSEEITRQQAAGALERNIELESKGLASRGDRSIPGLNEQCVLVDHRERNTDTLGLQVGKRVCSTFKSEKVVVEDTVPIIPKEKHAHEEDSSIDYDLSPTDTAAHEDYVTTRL
# [6] = molecular target: Short transient receptor potential channel 4 (Mus musculus) (UniProt Q9QUQ5); test: blockers of DAMGO-evoked TRPC4 calcium flux – cell-based, second round, Fluo4, HEK293 TRPC4beta/mu-opioid, 1 µM, confirmation (AID 2637;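 active means calcium signal ratio cut to more than 3 SD under the fully stimulated control mean yet still positive, in both repeats and the primary screen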); conditions: at 1 µM; active compounds read high
# [7] = molecular target: Short transient receptor potential channel 4 (Mus musculus) (UniProt Q9QUQ5); test: calcium entry via TRPC4 opening agents – cell-based, HEK293 TRPC4/mu-opioid, Fluo-4 calcium, dose response (AID 434937;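 active means primary screen activator hit with a dose response curve and TRPC4 channel activation at any tested dose; inactive means no activation, no dose response, or not a primary hit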)
# [8] = molecular target: Short transient receptor potential channel 4 (Mus musculus) (UniProt Q9QUQ5); test: potentiation of DAMGO-evoked TRPC4 calcium signal – cell-based, HEK293 TRPC4/mu-opioid, Fluo-4 calcium, EC20 DAMGO, dose response (AID 434941;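 active means earlier screen potentiator hit that boosts the TRPC4 ion channel at some dose, with a dose response; inactive means no potentiation, no dose response, or not a prior hit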;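 further: calcium entry triggered by an EC20 dose of DAMGO at the co-expressed mu-opioid receptor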)
# [9] = molecular target: Short transient receptor potential channel 4 (Mus musculus) (UniProt Q9QUQ5); test: block of DAMGO-driven TRPC4 calcium entry – cell-based, HEK293 TRPC4/mu-opioid, Fluo-4 calcium, dose response (AID 434942)
# [10] = molecular target: Short transient receptor potential channel 6 (Mus musculus) (UniProt Q61143); test: TRPC6 blockade by TRPC4 inhibitor hits – cell-based, HEK293, membrane potential dye, duplicate, selectivity assay for TRPC4 inhibitor project, confirmation (AID 434948;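 active means active in primary screen and both duplicates, each dropping signal beyond three positive-control SD with fluorescence still positive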); conditions: HEK293 TRPC6, membrane potential dye fluorescence, at 10 µM, stimulated with maximal-effect acetylcholine; active compounds read high
# Short transient receptor potential channel 6 (Mus musculus), sequence (Q61143 whole entry, looked up): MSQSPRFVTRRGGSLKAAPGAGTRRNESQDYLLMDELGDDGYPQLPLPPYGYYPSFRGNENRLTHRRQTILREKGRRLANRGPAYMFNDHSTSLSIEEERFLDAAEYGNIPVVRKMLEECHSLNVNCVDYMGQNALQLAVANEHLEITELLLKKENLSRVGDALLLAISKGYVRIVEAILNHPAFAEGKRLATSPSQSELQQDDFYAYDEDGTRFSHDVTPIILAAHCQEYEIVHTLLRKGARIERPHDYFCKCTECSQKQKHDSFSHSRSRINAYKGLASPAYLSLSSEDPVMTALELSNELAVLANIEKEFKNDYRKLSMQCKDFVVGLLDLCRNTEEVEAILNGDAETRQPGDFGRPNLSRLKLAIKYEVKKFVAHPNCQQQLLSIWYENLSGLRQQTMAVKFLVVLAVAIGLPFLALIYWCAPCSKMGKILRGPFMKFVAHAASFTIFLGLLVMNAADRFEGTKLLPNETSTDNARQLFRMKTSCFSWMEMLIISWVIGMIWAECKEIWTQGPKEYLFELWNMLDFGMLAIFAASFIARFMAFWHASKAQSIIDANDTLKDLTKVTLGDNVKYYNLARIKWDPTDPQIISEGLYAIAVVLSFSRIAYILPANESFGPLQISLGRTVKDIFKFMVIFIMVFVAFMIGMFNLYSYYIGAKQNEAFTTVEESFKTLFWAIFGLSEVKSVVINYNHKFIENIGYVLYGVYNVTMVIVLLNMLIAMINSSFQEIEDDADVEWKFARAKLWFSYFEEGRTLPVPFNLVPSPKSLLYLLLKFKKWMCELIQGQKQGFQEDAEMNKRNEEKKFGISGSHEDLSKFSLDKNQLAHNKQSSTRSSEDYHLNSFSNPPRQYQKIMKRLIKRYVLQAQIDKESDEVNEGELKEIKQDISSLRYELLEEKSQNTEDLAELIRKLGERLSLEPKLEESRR
# [11] = molecular target: Short transient receptor potential channel 6 (Mus musculus) (UniProt Q61143); test: TRPC6 opening by TRPC4 activator hits – cell-based, HEK293, membrane potential dye, duplicate, selectivity assay for TRPC4 activator project, confirmation (AID 434950;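 active means membrane potential signal rise above negative control mean plus 3 SD in both duplicates, also active in the earlier TRPC4 screen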); conditions: HEK293 TRPC6, membrane potential fluorescence, at 10 µM; activation: active compounds read high; outcome: activation
# [12] = molecular target: Short transient receptor potential channel 6 (Mus musculus) (UniProt Q61143); test: positive modulators of mouse TRPC6 channel – HEK293 cells, membrane potential dye, duplicate, selectivity assay for TRPC4 potentiator project, confirmation (AID 434952;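 active means compound raising the membrane signal above positive-control mean plus 3 SD in both repeats, and a primary screen hit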); conditions: HEK293 TRPC6, membrane potential dye fluorescence, at 10 µM, maximal acetylcholine added after compound; active compounds read high
# [13] = molecular target: Short transient receptor potential channel 4 (Mus musculus) (UniProt Q9QUQ5); test: calcium flux activators in TRPC4/5HT1a cells, counter-screen for TRPC4 activator project, cell-based, second counter screen, HEK293 TRPC4/5HT1a, Fluo-4 (AID 434977;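 active means calcium signal rise above buffer-control mean plus 5 SD in both duplicates, and also a hit in the primary screen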); conditions: Fluo-4 calcium flux, at 10 µM; active compounds read high
# [14] = serotonin-gated TRPC4 signal block – cell-based, second counter screen, HEK293 TRPC4/5HT1a, Fluo-4, counter-screen for TRPC4 inhibitor project, confirmation (AID 434978;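 active means primary screen active whose calcium signal fell more than 3 SD beyond the full-serotonin control mean in both duplicate plates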;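 further: serotonin given first at submaximal then at maximal dose after compound preincubation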); conditions: Fluo-4 calcium flux, at 10 µM, serotonin added to trigger calcium flux; active compounds read high
# [15] = system: TRPC4 (mouse), co-expressed with 5HT1a in HEK293; test: enhancement of serotonin-evoked TRPC4 response – cell-based, second counter screen, HEK293 TRPC4/5HT1a, Fluo-4, counter-screen for TRPC4 potentiator project, confirmation (AID 434979;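 active means signal rise over 3 SD above mean of control wells given weak agonist, in both repeats and first screen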); conditions: Fluo-4 calcium flux, at 10 µM, serotonin added at its EC20 dose; active compounds read high
# [16] = nonspecific calcium rise without TRPC4 – cell-based, HEK293 mu-opioid receptor line, counter-screen for TRPC4 activator project, confirmation (AID 449723;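 active means hit in primary screen, with calcium signal over 5 SD above buffer well mean in both duplicates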;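 further: counter screen cells carry the mu-opioid receptor alone and lack TRPC4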); conditions: HEK293 mu-opioid cells, Fluo-4 calcium fluorescence, at 10 µM; active compounds read high
# [17] = nonspecific potentiation of DAMGO calcium response – cell-based, HEK293 mu-opioid receptor line, counter-screen for TRPC4 allosteric potentiator project, confirmation (AID 449724;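 active means calcium signal rise more than 3 SD above the low-dose agonist control mean, in both duplicate plates and the primary screen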); conditions: HEK293 mu-opioid receptor cells, Fluo-4 calcium flux, at 10 µM, compound added before EC20 DAMGO stimulus; active compounds read high
smiles,measurement,setting,value
COc1cc(Br)cc(C2C3=C(CCCC3=O)N(c3ccc(F)cc3)C3=C2C(=O)CCC3)c1O,outcome,[1],inactive
same,outcome,[2],inactive
same,outcome,[3],inactive
same,potentiation,[4],29% (active)
same,outcome,[5],inactive
same,outcome,[6],inactive
same,outcome,[7],inactive
same,outcome,[8],inactive
same,outcome,[9],inactive
same,outcome,[10],inactive
same,outcome,[11],inactive
same,outcome,[12],inactive
same,outcome,[13],inactive
same,outcome,[14],inactive
same,potentiation,[15],31.7% (active)
same,outcome,[16],inactive
same,outcome,[17],inactive
C=CCNC(=S)N1CCN(C2CCCCC2)CC1,outcome,[1],inactive
same,outcome,[2],inactive
same,potentiation,[3],53% (active)
same,potentiation,[4],36% (active)
same,outcome,[5],inactive
same,outcome,[6],inactive
same,outcome,[7],inactive
same,outcome,[8],inactive
same,outcome,[9],inactive
same,outcome,[10],inactive
same,outcome,[11],inactive
same,outcome,[12],inactive
same,outcome,[13],inactive
same,outcome,[14],inactive
same,potentiation,[15],18.6% (active)
same,outcome,[16],inactive
same,outcome,[17],inactive
Cc1ccc(CNC(=O)CSc2nc(=O)n3ccccc3n2)cc1,outcome,[1],inactive
same,outcome,[2],inactive
same,outcome,[3],inactive
same,outcome,[4],inactive
same,outcome,[5],inactive
same,outcome,[6],inactive
same,outcome,[7],inactive
same,outcome,[8],inactive
same,outcome,[9],inactive
same,outcome,[10],inactive
same,outcome,[11],inactive
same,outcome,[12],inactive
same,outcome,[13],inactive
same,outcome,[14],inactive
same,outcome,[15],inactive
same,outcome,[16],inactive
same,outcome,[17],inactive
COc1cc(/C=C2/SC(=O)NC2=O)ccc1OCc1ccccc1,outcome,[1],inactive
same,outcome,[2],inactive
same,outcome,[3],inactive
same,outcome,[4],inactive
same,outcome,[5],inactive
same,outcome,[6],inactive
same,outcome,[7],inactive
same,outcome,[8],inactive
same,outcome,[9],inactive
same,outcome,[10],inactive
same,outcome,[11],inactive
same,outcome,[12],inactive
same,outcome,[13],inactive
same,outcome,[14],inactive
same,outcome,[15],inactive
same,outcome,[16],inactive
same,outcome,[17],inactive
COc1ccc(CCN2CCCC(CN(C)C(=O)c3ccoc3)C2)cc1 (centres undefined),outcome,[1],inactive
same,outcome,[2],inactive
same,outcome,[3],inactive
same,outcome,[4],inactive
same,outcome,[5],inactive
same,outcome,[6],inactive
same,outcome,[7],inactive
same,outcome,[8],inactive
same,outcome,[9],inactive
same,outcome,[10],inactive
same,outcome,[11],inactive
same,outcome,[12],inactive
same,outcome,[13],inactive
same,outcome,[14],inactive
same,potentiation,[15],14.1% (active)
same,outcome,[16],inactive
same,outcome,[17],inactive
CCOc1nc(C)cc(C)c1S(=O)(=O)c1cccc(C)c1,outcome,[1],inactive
same,outcome,[2],inactive
same,outcome,[3],inactive
same,outcome,[4],inactive
same,outcome,[5],inactive
same,outcome,[6],inactive
same,outcome,[7],inactive
same,outcome,[8],inactive
same,outcome,[9],inactive
same,outcome,[10],inactive
same,outcome,[11],inactive
same,outcome,[12],inactive
same,outcome,[13],inactive
same,outcome,[14],inactive
same,outcome,[15],inactive
same,outcome,[16],inactive
same,outcome,[17],inactive
COC(=O)/C=C1\SC(=NC(=O)c2cccc(Cl)c2)NC1=O,outcome,[1],inactive
same,outcome,[2],inactive
same,outcome,[3],inactive
same,outcome,[4],inactive
same,inhibition,[5],76% (active)
same,outcome,[6],inactive
same,outcome,[7],inactive
same,outcome,[8],inactive
same,outcome,[9],inactive
same,outcome,[10],inactive
same,outcome,[11],inactive
same,outcome,[12],inactive
same,outcome,[13],inactive
same,outcome,[14],inactive
same,outcome,[15],inactive
same,outcome,[16],inactive
same,outcome,[17],inactive
